According to PubChem BioAssay AID687014 (The Scripps Research Institute Molecular Screening Center, 2013):
Values joined by “and” are separate entries in the source; they are usually repeats but may differ in a detail not shown here. Equal entries are not always repeated. Out of some 370,000 compounds screened, about 6,800 (1.8%) were called active.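 How the source made its calls: active means activation above a cutoff set at the mean of all screened compounds plus 3 SD (cut at about 10% in these data); inactive means the rest.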 For the sample, actives were picked, then their nearest neighbours and some compounds at random.

What follows are molecules tested on Nuclear hormone receptor DAF-12 (Heterodera glycines), GAL4 fusion (assay: H. glycines DAF-12 receptor agonists, primary screen, cell-based, luminescence, HEK293, GAL4 fusion, UAS-luciferase (AID 687014;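 further: 0% = DMSO wells and 100% = sodium butyrate wells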)). Conditions: HEK293 GAL4-hgDAF12 UAS-luciferase reporter, agonist luminescence; at 6.8 µM; active compounds read high; normalized to butyrate control.

Compound	activation
CCC(CO)Nc1cccc2c1S(=O)(=O)N(Cc1cn(Cc3ccccc3C(F)(F)F)nn1)Cc1ccccc1O2 (stereo not drawn)	0.2% (inactive)
COc1ccc(C(=O)COC(=O)CN2C(=O)C3CC=CCC3C2=O)c(OC)c1 (stereo not drawn)	-0.12% (inactive)
N[C@@H](Cc1ccccc1)C(=O)N1CCOCC1	0.96% (inactive)
COc1ccc(NC(=O)N(C)C[C@@H]2OCCCC[C@@H](C)Oc3ccc(NC(=O)NC4CCCCC4)cc3C(=O)N([C@H](C)CO)C[C@@H]2C)cc1	2.86% (inactive)
CCOC(=O)c1c(Cc2ccc(Cl)cc2)c[nH]c1C	12.8% (active)
CC(=O)c1c(Nc2ccccc2)sc(C(=O)c2ccccc2)c1C	4.88% (inactive)
Cc1ccc(NNC(=O)C2CCC2)cc1C	1.26% (inactive)
Cc1cc(OC(=O)NCCc2ccc(F)cc2)ccc1F	0.78% (inactive)
O=C(COc1ccc(S(=O)(=O)N2CCCC2)cc1[N+](=O)[O-])N1CCCCC1	-0.16% (inactive)
O=C(CSc1cccc[n+]1[O-])c1ccc(-c2ccccc2)cc1	10.8% (active)
CCc1ccc(CN2C(=O)c3ccccc3C2C(=O)NCC2CCCO2)cc1 (stereo not drawn)	0.15% (inactive)
NC(=O)c1c(NC(=O)c2ccccc2)sc2c1CCCC2	13.5% (active)
COc1ccc(/C(N)=N/OC(=O)Cc2ccccc2)cc1	11.7% (active)
CC(=O)Nc1ccc(-c2nc3ccccc3o2)cc1	14.1% (active)
Cc1sc2ncnc(N3CCC(C(=O)Nc4nc5ccc(Cl)cc5s4)CC3)c2c1C	12.9% (active)
CC(C)CNc1cccc2c1S(=O)(=O)N(Cc1cn(Cc3ccccc3C(F)(F)F)nn1)Cc1ccccc1O2	-3.87% (inactive)
CC(=O)c1sc(N/N=C/c2ccc(C(C)C)cc2)nc1C	14.4% (active)
CCS(=O)(=O)n1nc(-c2ccccc2)nc1SCc1ccccc1	13.2% (active)
FC(F)(F)c1cccc(NC(=S)OC2CCC23CCC(c2ccccc2)CC3)c1 (stereo not drawn)	2.72% (inactive)
COc1ccccc1C(=O)NC1CCCCN(C(C)C)C1=O (stereo not drawn)	2.92% (inactive)
CCN(CC)C(=O)CC[C@@H]1CC[C@]2(CCCN(S(=O)(=O)C3CCCCC3)C2)O1	0.45% (inactive)
COc1ccc(-n2c(C)nn(CC3CC3)c2=O)cc1	-0.88% (inactive)
CN1CCN(c2ccc(NC(=O)c3ccccc3)cc2)CC1	10.5% (active)
COc1ccc2[nH]c(=O)c(CN(CC3CCCO3)C(=O)Nc3ccccc3)cc2c1 (stereo not drawn)	-1.35% (inactive)

Compound	activation
O=C(Nc1cc(Cl)cc(Cl)c1)OCCN1CCCC12CCC(c1ccccc1)CC2 (stereo not drawn)	-0.4% (inactive)
Cc1sc2ncnc(N3CCC(C(=O)Nc4ccc(F)cc4Cl)CC3)c2c1C	-1.36% (inactive)
CC(C)c1cc(NCc2ccccn2)n2c(nc3ccccc32)c1C#N	3.15% (inactive)
O=C(Nc1cccc(F)c1)NC1CCCc2ccccc21 (stereo not drawn)	-1.37% (inactive)
CN1C(=O)c2cc(NS(C)(=O)=O)ccc2OC[C@@H]2O[C@@H](CC(=O)NCc3ccc(-c4ccccc4)cc3)CC[C@H]21	-3.14% (inactive)
CCOC(=O)c1c(NC(=S)Nc2ccccc2)sc2c1CCN(C)C2	-0.1% (inactive)
OC(c1ccccc1)c1nc(-c2cnc3ccccc3c2)cs1 (stereo not drawn)	22.6% (active)
Cc1ccc(-c2csc(NCCc3nc4cc(Cl)c(Cl)cc4n3CCOCCO)n2)cc1	0.43% (inactive)
N#CC(=C1SC=CS1)c1nc(-c2ccccc2)cs1	8.13% (inactive)
Cc1cnc(C(=O)OCC(=O)N2CCc3ccccc32)cn1	1.4% (inactive)
Nc1[nH]c(C(=O)c2ccc(Br)cc2)c(-c2ccc3c(c2)OCO3)c1C(=O)NCCc1c[nH]c2ccccc12	1.89% (inactive)
C[C@H](CO)N1C[C@H](C)[C@@H](CN(C)C(=O)Nc2ccccc2F)OCc2cn(nn2)CCCC1=O	4.8% (inactive)
O=C(COc1cccc(-n2cnnn2)c1)NCCC1=CCCCC1	-1.74% (inactive)
COc1ccc(-c2ccc3c(n2)CCCN3S(=O)(=O)c2ccc(C)cc2)cc1	1.42% (inactive)
CCc1ccc(C2=CC(=O)CC(C)(C)C2=O)cc1	-0.49% (inactive)
Cc1csc(SCC(=O)Nc2sccc2C#N)n1	17.8% (active)
C/C(=N\NC(=O)c1ccccc1F)c1ccccn1	10.8% (active)
Cc1ccc(C(=O)C(=S)N2CCOCC2)cc1	3.06% (inactive)
C=C(C)C1CC23C(=O)C4(C(=O)c5ccccc5)C[C@@]5(C)CCC(CC2C1(C)C)(C4=O)C35OC (stereo partly drawn)	-0.57% (inactive)
CN1C(=O)C(Br)(Br)CC1c1cccnc1 (stereo not drawn)	2.1% (inactive)
O=C(CSc1nc2ccccc2nc1N1CCCCC1)N1CCN(S(=O)(=O)c2cccc([N+](=O)[O-])c2)CC1	0.48% (inactive)
Oc1oc(-c2ccccc2Br)nc1/C=N/c1ccccn1	10.8% (active)
Nc1nc2c(ncn2[C@@H]2O[C@H](C(=O)N[C@H](Cc3ccccc3)C(=O)NCC3CCCCC3)[C@@H](O)[C@H]2O)c(=O)[nH]1	-0.41% (inactive)
O=C(NCc1cccc(CNC(=O)Nc2cccc(O)c2)c1)Nc1cccc(O)c1	-0.42% (inactive)

Compound	activation
O=C(CCl)NC1CCCCN(Cc2cccc(C(F)(F)F)c2)C1=O (stereo not drawn)	-7.36% (inactive)
COc1ccc(C(=O)Nc2ccc(F)cc2F)cc1	10.5% (active)
CCCCCCCCN1C(=O)[C@@H](CC(=O)N2CCN(C(=O)OCC)CC2)C[C@@]2(C(=O)OC)C1=C[C@H](C1CCCC1)O[C@@H]2C	-1.38% (inactive)
COc1ccc(NC(=O)COC(=O)c2ccncc2)c(OC)c1	-1.12% (inactive)
Cc1cc(Br)cn2c(Cc3ccccc3C(F)(F)F)c(-c3ccc(Cl)cc3)nc12	0.95% (inactive)
COc1cc(OC)cc(-c2nc(=S)n3ccsc3n2)c1	2.26% (inactive)
Cc1ccc2c(c1)N(CC(=O)N1CCC(C)CC1)C(=O)c1cccnc1O2	-1.52% (inactive)
O=Cc1ccc(OCc2cn3ccccc3n2)cc1	12.9% (active)
COC(=O)c1ccccc1SC1CC(=O)N(c2cccc(C)c2)C1=O (stereo not drawn)	-0.2% (inactive)
O=C(NC1CCCCCCC1)c1cccs1	2.58% (inactive)
O=C1NC[C@H](CCCCN2C[C@H](Cc3ccccc3)N(Cc3ccccc3)C(=O)C2=O)N(CCc2ccc(O)cc2)C1=O	0.18% (inactive)
CCc1ccc(C(=O)NN=C2CCCCCC2)s1	3.37% (inactive)
CC(C)(C)c1ccc(C(=O)Nc2cc(Cl)c(Br)cc2C(=O)O)cc1	-1.36% (inactive)
COC(=O)C[C@@H]1C=C[C@@H](NC(=O)c2ccc3c(c2)OCO3)[C@@H](CO)O1	-0.93% (inactive)
COC(=O)[C@@]12CCCCC3=C1N(CCC3)C(=O)[C@H]2CC(=O)NCc1cccc2ccccc12	-3.73% (inactive)
O=C1[C@@H](c2ccccc2)[C@@H](c2ccccc2)N1c1ccccc1	-0.47% (inactive)
CCCNC(=O)C1CC(=O)N(c2ccc(OCc3ccccc3)cc2)C1 (stereo not drawn)	11% (active)
Cc1ccccc1CC1(CO)CCCN(C(=O)c2cc(-c3ccccc3)no2)C1 (stereo not drawn)	-2.47% (inactive)
Clc1ccc(-n2c(COc3ccccc3)nnc2SCc2nc3ccccc3[nH]2)cc1	0.78% (inactive)
O=C(NC(=S)NC1CCS(=O)(=O)C1)c1cccc([N+](=O)[O-])c1 (stereo not drawn)	3.84% (inactive)
COc1ccc(-n2c(SCC(=O)Nc3ccccc3-c3ccccc3)nnc2-c2cccnc2)cc1	0.21% (inactive)
Cc1ccc(Cc2c(-c3ccc(Cl)cc3)nc3c4ccccc4ccn23)cc1	4.25% (inactive)
Cc1cccc(-n2ncc(Cl)c(Cl)c2=O)c1	-2.03% (inactive)
CC(=O)c1sc(N)nc1C	1.06% (inactive) and 4.44% (inactive)

Compound	activation
COc1ccc(C2CC(c3cccs3)=Nc3ccccc3S2)cc1OC (stereo not drawn)	6.91% (inactive)
COc1ccc(C2Nc3ccccc3C(=O)N2Cc2cccs2)cc1COc1c(C)cccc1C (stereo not drawn)	1.89% (inactive)
CCOC(=O)c1ccc(NC2Nc3cc(C)nn3S2)cc1 (stereo not drawn)	2.62% (inactive)
CCOC(=O)[C@]12CCCCC/C=C\1N(Cc1ccc(OC)cc1)C(=O)[C@H]2CC(=O)N1CCOCC1	4.14% (inactive)
CCCCCCc1cc2cc(-c3nnc(-c4cccc(OC)c4)o3)c(=O)oc2cc1O	4.05% (inactive)
COc1cccc(C(O)c2nc(-c3ccc(C)c(C)c3)cs2)c1 (stereo not drawn)	-0.02% (inactive)
Cc1ccccc1N1CCN(CCCN2C(=O)C3CCCCN3C2=O)CC1 (stereo not drawn)	2.03% (inactive)
CC(NC(=O)Nc1cccc([N+](=O)[O-])c1)c1ccc2c(c1)OCO2 (stereo not drawn)	-1.33% (inactive)
CCn1c(C)nc2cc(C(=O)NNS(=O)(=O)c3ccc(C)cc3C)ccc21	-0.8% (inactive)
Nc1ncnc2c1ncn2[C@@H]1O[C@H](C(=O)N2CCSC2)[C@@H](O)[C@H]1O	-0.23% (inactive)
COc1ccc(C(=O)COC(=O)c2nn(C)c(=O)c3ccccc23)c(OC)c1	-0.75% (inactive)
COc1cccc(C(=O)Nc2cc3c(cc2Br)OCCCO3)c1	13.2% (active)
CC1CN(C(=S)Nc2ccc(S(N)(=O)=O)cc2)CC(C)O1 (stereo not drawn)	0.5% (inactive)
Cc1c(Br)c([N+](=O)[O-])nn1CC(=O)N1CCN(Cc2ccccc2)CC1	4.33% (inactive)
Cc1nc2cc(NC(=O)Nc3cccc(F)c3)ccc2n1C	14.2% (active)
O=C(NN1C(=O)C2C3C=CC(C4CC34)C2C1=O)c1ccc(Cl)cc1 (stereo not drawn)	0.35% (inactive)
Cc1ccc(NC(=O)c2ccco2)cc1	13.3% (active)
CC(C)C[C@H](NC(=O)CC1CCCC1)C(=O)N1CCC[C@H]1C(=O)NCc1ccccc1	-4.65% (inactive)
CC(C)(C)C(=O)c1cnc(Nc2ccccc2)s1	15.3% (active)
Cc1cc(N=Nc2ccc3ccccc3c2)ccc1O	15.6% (active)
COC(=O)[C@]12C[C@H](CC(=O)NCCc3ccccc3OC)C(=O)N(Cc3ccco3)C1=C[C@H](C(C)C)O[C@@H]2C1CC1	1.21% (inactive)
